The record followed here is PubChem BioAssay AID1628 (Sanford-Burnham Center for Chemical Genomics, 2009).

The whole screen tested about 190,000 compounds, of which about 930 (0.49%) were called active. Some of the results follow. Results with a measured potency or affinity are listed apart. Values without a mark were called inactive.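 Rule for the calls: active = z-score of insulin promoter reporter brightness in nuclei below -3 at 5 µM, with at least 500 cells counted; inconclusive = wells with under 500 cells, flagged as toxic or sparse; inactive = the rest.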

The experiment in a line: insulin promoter down-regulators in MIN6 cells, imaging, high-content screening, mouse beta cells (AID 1628). The settings on record: MIN6 insulin promoter GFP reporter, at 5 µM, active compounds read low.
As for `COC(=O)c1ccnc(SCC(=O)c2ccccc2)c1`, the z-score was -3.59 (active). Then `Cc1cc(SCC(=O)N2CCCC2)nc2ccccc12`, with -0.89. `COc1ccc(-c2n(Cc3ccccc3)c3ccccc3[n+]2Cc2ccccc2)cc1`: the z-score was -8.43 (active). With `O=C(NCCCCc1ccccc1)c1ccc(Br)o1`, the z-score is 1.07. Regarding `CN1CCNC(=O)C1CC(=O)NCCC1=CCCCC1` (centres undefined), the z-score is 3.77.

In the case of `COc1ccc(N(CCN2C(=O)c3ccccc3C2=O)C(=O)c2cccc([N+](=O)[O-])c2)cc1`, the z-score was 3.09. For the compound `CCOC(=O)/C(=C/C=C1\Sc2cc(OCC)c(OCC)cc2N1CC)C(C)=O`, the z-score is 16.2. Turning to `CCOC(=O)CN1CC23C=CC(O2)C(C(=O)Nc2cc(OC)ccc2OC)C3C1=O` (centres undefined), the z-score is 4.17. With `CC1CCc2cc(F)ccc2N1C(=O)c1ccc2c(c1)OCO2` (centres undefined), the z-score is -4.9 (active). Then `CCN(CC)c1ccc2cc(-c3nc(-c4ccc(OC)cc4)cs3)c(=O)oc2c1`, with 17. Take `C=CCSc1nnc(NC(=O)c2cccc(S(=O)(=O)N3CCOCC3)c2)s1`: the z-score was 3.22.

For `CCCCCOC(=O)Cn1c(N2CCCCCC2)nc2c1c(=O)[nH]c(=O)n2C`, the z-score was -0.48.

Regarding `Cc1cc2oc(=O)cc(CN3CCN(C/C=C/c4ccccc4)CC3)c2cc1O`, the z-score is -3.48 (active). For the compound `COc1ccc(NC(=O)C(=O)NCc2ccncc2)c(OC)c1`, the z-score is -4.99 (active). On to `CC(/C=C/c1ccco1)=N\NC(=O)C(O)c1ccccc1` (centres undefined), for which the z-score was -4.52 (active). As for `O=C(c1ccc2c(c1)OCO2)N1CCCC1`, the z-score is 8.93. In the case of `CC1CCc2c(sc3nn[nH]c(=O)c23)C1` (centres undefined), the z-score is 4.24. As to `CCCCN(C)C(=S)Nc1ccsc1C(=O)OC`, the z-score was 2.3. In the case of `CCC(c1nnnn1Cc1ccco1)N(Cc1ccccc1OC)Cc1cc2cc(C)ccc2[nH]c1=O` (centres undefined), the z-score is -4.61 (active).

As for `COc1ccc(S(=O)(=O)N2CCCCC2)cc1NC(=O)CSc1ncnc2ccccc12`, the z-score was -4.48 (active). On to `O=C(/C=C/c1cn(CC(O)CN2CCCCC2)c2ccccc12)c1cccs1` (centres undefined), for which the z-score was 4.58. As for `C[C@@H](C(=O)Nc1ccc2ccccc2c1)[C@H]1C[C@]1(C)[C@H](NC(=O)c1cnccn1)c1ccccc1`, the z-score was -4.74 (active). In the case of `Cc1ccccc1NC(=S)N(CCN(C)C)C(C)c1ccccn1` (centres undefined), the z-score is -6.19 (active). `COc1ccc2nc(SCC(=O)Nc3ccc(S(=O)(=O)N4CCCC4)cc3)c(C#N)cc2c1`: the z-score was 3.47.

`c1ccc(N2CCN(c3nc(NCc4ccco4)c4ccccc4n3)CC2)cc1`: the z-score is -3.05 (active).

In the case of `CCCc1n[nH]c2c1C(=O)C(C(=O)OC)C(C)(C)C2` (centres undefined), the z-score is 3.65.

`COc1cc2c3nnc(-c4ccc(F)cc4)c-3cn(Cc3ccc(F)cc3)c2cc1OC`: the z-score was 6.06. As to `CC(C)N1CCc2c(sc(NC(=O)c3ccc(S(=O)(=O)N4CCc5ccccc54)cc3)c2C(N)=O)C1`, the z-score was 4.91. As to `O=C(CNC(=O)c1cccc(F)c1)N/N=C/c1cc(Br)ccc1OC(=O)/C=C/c1ccco1`, the z-score is -8.62 (active).

Turning to `COc1ccc(C(=O)CSC2=C(C#N)C3(CCCCC3)C(C#N)=C(N)N2)cc1`, the z-score is -3.18 (active). For `COc1ccc(-c2nn(-c3ccccc3)cc2/C=C(\C#N)S(=O)(=O)c2ccccc2)cc1OC`, the z-score is -4.08 (active). For the compound `COc1ccc(C2C(C(=O)c3ccccc3)=C(C)Nc3nc4ccccc4n32)c(OC)c1` (centres undefined), the z-score is 3.79. Consider `Cc1cccc(Cn2c(NCCO)nc3c2c(=O)n(C)c(=O)n3C)c1`, for which the z-score is -9.37 (active). Then `COc1ccc(OCC(=O)Nc2ccccc2C(=O)N2CCOCC2)cc1`, with 1.77. `COc1ccc(-c2csc(N(CCCN3CCOCC3)C(=O)c3ccco3)n2)cc1`: the z-score is -4.01 (active). Turning to `CCOc1ccc(C(=O)O)cn1`, the z-score was 0.1.

As for `COc1cc(OC)c(OC)cc1C#N`, the z-score was 0.13. With `Cc1noc(C)c1CSCC(=O)N1CCN(c2ccc(F)cc2)CC1`, the z-score was -3.68 (active).

As to `CCc1cc2c(=O)n(Cc3ccco3)c(SCC(=O)N3CCCc4ccccc43)nc2s1`, the z-score was -3.14 (active). For `Cc1ccc(-n2c(Cc3cccs3)nnc2SCC(=O)OC(C)C)cc1`, the z-score was 3.05. As to `COc1cc2c(cc1OC)-c1nncn1C(C)(C)C2`, the z-score is 3.76. Then `COCCNC(=O)c1onc(CSc2cccc(C)c2)c1C(=O)O`, with 3.82; and `CC(C)(C)C(=O)c1sc2nc(-c3cccs3)cc(C(F)(F)F)c2c1N`, with 13.8; and `Brc1ccc2oc3c(N4CCOCC4)ncnc3c2c1`, with -0.34. The result for `COc1ccc(N(CC(=O)Nc2ccccc2C(=O)NCC(C)C)S(C)(=O)=O)cc1` reads -3.31 (active); that for `CCOC(=O)c1cnn(-c2cc(C)nc3c(-c4ccccc4)cnn23)c1N`, 3.62.

On to `CCCN1C(=O)S/C(=C\c2ccc(N3CCOCC3)o2)C1=O`, for which the z-score was 9.56. On to `CC(=O)Nc1ccc(NC(=O)C(=O)c2cn(CC(=O)N3CCCCC3)c3ccccc23)cc1`, for which the z-score was 2.61. The result for `Cc1cc(/C=N/n2cnnc2)c(C)n1-c1cccc(C(=O)O)c1` reads 4.18; that for `COC(=O)c1ccc(N2CCN(S(=O)(=O)c3ccc4ccccc4c3)CC2)c([N+](=O)[O-])c1`, -4.04 (active); that for `Cc1cc(C)cc(-n2c(=O)c3sccc3n(CC(=O)NCc3ccco3)c2=O)c1`, 4.64. Turning to `CCCOc1ccc(-c2nn(-c3ccccc3)cc2/C=C2\SC(=S)N(C3CCS(=O)(=O)C3)C2=O)cc1` (centres undefined), the z-score was 4.83. The result for `CCCCCn1nc(-c2ccccc2)c2nc3ccccc3nc21` reads 4.99; that for `COc1ccc(-c2nnc(SCC3CCCO3)n2C)cc1` (centres undefined), 2.62.

With `O=C(NC1CCCC1)c1c[nH]c2ccc(F)cc2c1=O`, the z-score was -3.28 (active). For the compound `CCCCN1C(=O)C2(NNc3ccccc3O2)c2ccccc21` (centres undefined), the z-score was 4.38.

Regarding `Fc1ccc(OCCOCCNCC2CCCO2)cc1` (centres undefined), the z-score is 1.23.

As for `CCCN1C(=O)/C(=C/c2c(N3CCNC(=O)C3CC(=O)OCC)nc3c(C)cccn3c2=O)SC1=S` (centres undefined), the z-score was 12.1. Consider `CCCN(CCC)S(=O)(=O)c1ccc(C(=O)Nc2nnc(-c3cc(OC)cc(OC)c3)o2)cc1`, for which the z-score is -4.56 (active).
